Results from PubChem BioAssay (NCI).
About 83,000 compounds went through this panel and 20% of them were active in at least one assay; those are over-represented in the sample as a whole.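 Growth was measured after 48 h exposure to one concentration of compound in 96-well plates. Values under 10 count as active.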 Active and inactive are the calls of the source.

Each compound was assayed on A498 renal (assay: NCI-60 one-dose screen, 48 h (100 = growth as untreated, 0 = no growth, -100 = all killed)). Conditions: 10 µM unless noted.

SMILES | growth
N=C(N)c1ccc(-c2ccc(-c3ccco3)o2)cc1F | 11.6% (inactive)
CCOC(=O)Cn1c(-c2nonc2NC(=O)c2ccccc2F)nc2ccccc21 | 82.5% (inactive)
CC(C)OC1OC(OC(C)C)C(OC(C)C)OC1OC(C)C (stereo unspecified) | 101% (inactive)
Cc1nn(-c2ccccc2)c2nc3c(nc12)C1=NCCN1C(c1ccc(Cl)cc1)N3 (stereo unspecified) | 85.6% (inactive)
COc1ccc(-c2ccc(-c3ccc(C(=N)N)s3)s2)cc1 | -73.9% (active)
N=C(N)c1ccc(-c2ccc(-c3cccs3)s2)cc1F | -92.7% (active)
Cc1csc(N/N=C/c2ccncc2)n1 | 85.2% (inactive)
CCCCCCCCCCCCCCCC1=NCCN1 | 65.5% (inactive)
CCS(=O)(=O)Nc1cccc(Nc2c3cccc(C)c3nc3c(C)cccc23)c1OC | -1.15% (active)
N/C(=N\O)c1ncc(-c2ccc(C(F)(F)F)cc2)c(NC2CCCCCC2)n1 | -90.1% [100 µM] (active)
N/N=C(\C(=N\N)c1ccccc1)c1ccccc1 | 76.1% (inactive)
COc1cc(/C=C/c2cc(/C=C/c3ccc(O)c(OC)c3)n(C(=O)Nc3ccc(F)c(Cl)c3)n2)ccc1O | -13.6% (active)
Cc1cc(Nc2c3ccccc3nc3ccccc23)ccc1NS(C)(=O)=O | 24.2% (inactive)
O=C(CC(=O)c1ccccc1F)Nc1ccc([N+](=O)[O-])cc1 | 109% (inactive)
CCCCCCCCCCCC1=NC(C)(C)CN1CCO | 95.4% (inactive)
COc1cc2ccc(C(C)=O)cc2cc1OC | 65% (inactive)
Cc1ccccc1Nc1n[nH]c(Cc2ccccc2)n1 | 102% (inactive)
CNC1=C([N+](=O)[O-])C(c2ccccc2O)C(C#N)=C(c2cccs2)O1 (stereo unspecified) | 110% (inactive)
CCN(C(=O)CCl)C(C)(C)C(SSSC(c1ccc(Cl)cc1)C(C)(C)N(CC)C(=O)CCl)c1ccc(Cl)cc1 (stereo unspecified) | 98.8% (inactive)

SMILES | growth
COc1cc2c(cc1OC)-c1cc(OC)c(OC)cc1C(CN(C)C)C2 (stereo unspecified) | 52.6% [100 µM] (inactive)
CCCCOC(=O)c1cc(O)c(O)c(O)c1 | 122% (inactive)
FC(F)(F)c1cc(-c2nnc3n2N=C(Cl)CS3)cc(C(F)(F)F)c1 | 108% (inactive)
COc1cc2ncnc(Nc3ccc(S(=O)(=O)Nc4cc(C)on4)cc3)c2cc1OCCCN1CCN(c2ccc([N+](=O)[O-])cc2)CC1 | 110% (inactive)
COc1ccc(/C=N/NC(N)=S)c(OC)n1 | 99.1% (inactive)
O=C1c2cccc3cccc(c23)C(=O)N1CCCCCCCCCCN1C(=O)c2cccc3cccc(c23)C1=O | 105% (inactive)
O=C1OC(/C=C/c2ccccc2)=NC/1=C/c1ccccc1[N+](=O)[O-] | 121% (inactive)
C=C(c1ccc(C(=O)NCCCn2ccnc2)cc1)c1cc2c(cc1C)C(C)(C)CCC2(C)C | 116% (inactive)
O=[N+]([O-])c1ccc(Sc2nc(Cl)nc(NC3CCCC3)n2)cc1 | -94.2% [100 µM] (active)
O=C(NCCN1CCCCC1)n1cc(-c2ccncc2)c(-c2ccc(Cl)c(O)c2)n1 | 114% (inactive)
CC(C)(C)c1cc(C[P+](c2ccccc2)(c2ccccc2)c2ccccc2)cc(C(C)(C)C)c1O | -17.1% (active)
N#Cc1ccc(-c2ccc(-c3cccs3)o2)cc1F | 95.9% (inactive)
Cc1cccc2nc3ccccc3c(Nc3ccc(NS(C)(=O)=O)cc3)c12 | 45.3% (inactive)
COc1cc(OC)cc(-c2ccc(-c3ccc(C(=N)N)s3)s2)c1 | -80.9% (active)
C=C1C(=O)O[C@H]2[C@H]1CC/C(COC(=O)NCc1[nH]nc3ccccc13)=C\CC[C@@]1(C)O[C@@H]21 | 94.3% (inactive)
COC(=O)[C@H](Cc1cn(C)cn1)NC(=O)[C@H](CC(C)C)NC(=O)Nc1cc(C(F)(F)F)cc(C(F)(F)F)c1 | -93.8% [100 µM] (active)
CCOC(=O)c1cc(C(=O)OCC)c(C)nc1C | 110% (inactive)
COC(=O)[C@@H](Cc1c[nH]c2ccccc12)NC(=O)/C=C/c1ccccc1 | -9.95% (active)
CCOC(=O)C(CCCCC(NC(C)=O)(C(=O)OCC)C(=O)OCC)(NC(C)=O)C(=O)OCC | 115% (inactive)

The compounds below were run on CCRF-CEM leukemia in the same assay as above. Conditions: 10 µM unless noted.

SMILES | growth
CCOC(=O)Cn1c(-c2nonc2NC(=O)c2ccccc2F)nc2ccccc21 | 42.3% (inactive)
CC(C)OC1OC(OC(C)C)C(OC(C)C)OC1OC(C)C (stereo unspecified) | 93.4% (inactive)
COc1cc(/C=C/c2cc(/C=C/c3ccc(O)c(OC)c3)n(C(=O)Nc3ccc(F)c(Cl)c3)n2)ccc1O | 0.872% (active)
CCCCCCCCCCCC1=NC(C)(C)CN1CCO | 23.5% (inactive)
COc1cc2ccc(C(C)=O)cc2cc1OC | 118% (inactive)
Cc1ccccc1Nc1n[nH]c(Cc2ccccc2)n1 | 97.8% (inactive)
CNC1=C([N+](=O)[O-])C(c2ccccc2O)C(C#N)=C(c2cccs2)O1 (stereo unspecified) | 85.4% (inactive)
CCCCOC(=O)c1cc(O)c(O)c(O)c1 | 36.5% (inactive)
FC(F)(F)c1cc(-c2nnc3n2N=C(Cl)CS3)cc(C(F)(F)F)c1 | 20.5% (inactive)
COc1cc2ncnc(Nc3ccc(S(=O)(=O)Nc4cc(C)on4)cc3)c2cc1OCCCN1CCN(c2ccc([N+](=O)[O-])cc2)CC1 | 99.1% (inactive)
C=C(c1ccc(C(=O)NCCCn2ccnc2)cc1)c1cc2c(cc1C)C(C)(C)CCC2(C)C | 13.5% (inactive)
O=C(NCCN1CCCCC1)n1cc(-c2ccncc2)c(-c2ccc(Cl)c(O)c2)n1 | 87% (inactive)
C=C1C(=O)O[C@H]2[C@H]1CC/C(COC(=O)NCc1[nH]nc3ccccc13)=C\CC[C@@]1(C)O[C@@H]21 | -6.22% (active)
